Bioassay records from PubChem BioAssay.
NPC1 prom act – activates the NPC1 promoter. Huh7 NPC1 promoter luciferase reporter, 24 h. actives 2.4% (n = 320,000). Potency, µM (doses to about 9.22 µM), most hits filed as activators. AID 485313; further: nearly all actives have a fitted effect of over 60% in size
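Luciferase expression driven by the NPC1 promoter was measured in stably transfected Huh7 cells after a 24 h compound incubation, using a luciferase reagent and a luminescence read.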
FLuc modulator – counter-screen for miR-21 project: firefly luciferase inhibitors or activators. P08659. purified FLuc, Km substrates, luminescence inhibition. Potency, µM (top dose mostly 57.5 µM), actives largely listed as inhibitors. actives 6.9% (n = 360,000). AID 588342; further: nearly all actives have a fitted effect of over 55% in size
Target sequence (P08659 whole entry, looked up): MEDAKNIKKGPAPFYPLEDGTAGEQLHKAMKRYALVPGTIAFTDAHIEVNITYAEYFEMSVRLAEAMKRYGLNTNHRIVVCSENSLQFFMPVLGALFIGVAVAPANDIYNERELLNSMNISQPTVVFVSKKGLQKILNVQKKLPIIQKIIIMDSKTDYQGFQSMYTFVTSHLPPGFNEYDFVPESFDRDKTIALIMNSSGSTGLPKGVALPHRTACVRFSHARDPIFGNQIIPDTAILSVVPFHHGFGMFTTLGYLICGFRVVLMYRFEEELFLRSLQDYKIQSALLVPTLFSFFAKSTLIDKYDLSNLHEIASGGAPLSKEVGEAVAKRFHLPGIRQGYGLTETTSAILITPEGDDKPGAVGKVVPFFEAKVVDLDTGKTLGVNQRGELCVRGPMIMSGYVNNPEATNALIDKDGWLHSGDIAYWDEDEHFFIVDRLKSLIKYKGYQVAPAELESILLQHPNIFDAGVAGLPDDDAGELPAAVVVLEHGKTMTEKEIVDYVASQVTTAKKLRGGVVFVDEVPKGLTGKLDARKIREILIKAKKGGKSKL
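Purified P. pyralis luciferase, 10 nM final, with Km-level 10 uM D-luciferin and 10 uM ATP in 50 mM Tris acetate pH 7.5, 10 mM Mg acetate, 0.01% Tween-20, 0.05% BSA; 6-point qHTS titration about 60 µM downward; luminescence read.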
Rab9 promoter act – activates the Rab9 promoter; Huh7 Rab9 promoter-luciferase reporter, luminescence, 24 h; Potency, µM (doses to about 9.22 µM), actives largely listed as activators; actives 2.8% (n = 320,000); AID 485297; further: nearly all actives have a fitted effect of over 60% in size
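Steps: seed 1500 Huh7 Rab9-luc cells per well, rest 2 h at 37 °C; add compound in DMSO; incubate 24 h; add luciferase reagent, 10 min ambient; read luminescence.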
KinaseGlo FLuc – blocks Kinase-Glo luciferase, a counter-screen artifact | Q27757 | Kinase-Glo luciferase, ATP luminescence, 8 min | Potency, µM (top dose mostly 38.3 µM), most hits filed as inhibitors | actives 0.28% (n = 200,000) | AID 1379; further: nearly all actives have a fitted effect of over 60% in size
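Luminescence was the read-out, taken after 8-minute incubation at ambient temperature. Luciferase turned over luciferin with 10 uM ATP in imidazole pH 7.2 buffer containing KCl, MgCl2, Tween 20 and BSA.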
ELG1 genotoxic – inducers of genotoxicity in HEK293T ELG1-luciferase cells; actives 1.3% (n = 330,000); HEK293T ELG1-luciferase reporter, luminescence, 16 h; Potency, µM (series often up to 46 µM), hits mostly activators; further: nearly all actives have a fitted effect of over 60% in size
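Genotoxic stress is detected as increased luminescence from luciferase-tagged ELG1 in HEK293T cells, measured with ONE-Glo after a 16 hr treatment at 37 °C.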
SMN2 splice up – increases expression of the SMN2 splice variant | HEK293 SMN2-luciferase splicing reporter, luminescence, 30-36 h | actives 2.8% (n = 210,000) | Potency, µM (doses to about 46.1 µM), actives largely listed as activators; further: nearly all actives have a fitted effect of over 55% in size
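HEK293 cells carry an SMN2 […]–luciferase reporter in which exon 7 inclusion puts luciferase in frame. Cells were plated 10-12 h before compound addition, then incubated 30-36 h at 37C. ONE-Glo luminescence was read; sodium butyrate at 4.5 mM final served as control.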
A number is an active result; i = inactive; ? = inconclusive; nt = no result shown. An excerpt weighted towards active compounds, which were near 7.4% of everything screened. The call rests on the fitted dose curve; in most records, active means well fitted curve in the direction sought with a large enough effect; inconclusive means small, poorly fitted or top-dose-only effect, or another doubt; inactive means no such curve, though single readings can be large; an effect the other way counts as inactive or inconclusive.

SMILES	NPC1 prom act	FLuc modulator	Rab9 promoter act	KinaseGlo FLuc	ELG1 genotoxic	SMN2 splice up
Cc1cc(/C=C2/C(=O)N(C)C(=S)N2C)c(C)n1C1CC1	2.8µM	3µM	2µM	i	18µM	13µM
Nc1ccc(Cc2ccc(N)c(O)c2)cc1O	i	19µM	?	i	i	i
CCc1c2c(nc3ccc(OC)cc13)OC(C)C2 (stereo not given)	nt	nt	nt	i	nt	i
Cc1cc(C(=O)COc2ccc3ccc(=O)oc3c2)c(C)n1Cc1cccs1	i	?	i	i	i	i
CC(C)Cc1cc(C(=O)Nc2ccc(F)cc2F)no1	i	11µM	i	i	16µM	i
O=C(Nc1ccc(C(F)(F)F)cc1)c1cc(S(=O)(=O)NCC2COc3ccccc3O2)ccc1F (stereo not given)	i	i	i	i	i	i
NC(=O)COC(=O)c1ccc2noc(-c3ccccc3)c2c1	3.98µM	i	i	nt	i	nt
CCOC(=O)Cc1c(C)nc2c(-c3ccccc3)cnn2c1C	i	?	i	i	i	i
Cc1ccc(/C=C/C(=O)NN2CCN(C)CC2)cc1	i	i	i	nt	i	nt
Cc1c(Oc2ccc(C(F)(F)F)cc2[N+](=O)[O-])ccc2c3c(c(=O)oc12)CCC3	i	i	i	i	i	i
O=C1COc2ccc(OCc3ccc(F)cc3)cc21	1.4µM	4.3µM	1.1µM	i	?	11µM
N/C(=N\OC(=O)COc1ccc2ccccc2c1Br)c1cccnc1	i	19µM	i	i	i	i
CC(=O)Nc1ccc(NC(=O)c2cc(-c3ccc(C)cc3O)n[nH]2)cc1	i	i	i	nt	i	nt
COc1cccc(/C=C/C(=O)Nc2ccc3nc4n(c(=O)c3c2)CCCC4)c1OC	i	12µM	i	nt	i	nt
Cn1c(C(=O)NN)cc2cc(Oc3ccccc3)ccc21	i	i	i	nt	i	nt
Cc1ccc2nc(NC(=O)Cc3cccs3)sc2c1	2.24µM	8.49µM	?	i	?	?
COc1cc2c(cc1OC)C(c1ccc(-c3ccc(Cl)cc3Cl)o1)=NCC2	i	15µM	i	i	i	i
C/C(=N\NC(=O)c1cccc(N/N=C(\C)c2ccncc2)c1)c1ccncc1	i	?	i	i	i	i
Brc1ccc(-n2cnc(-c3ccccc3)c2)cc1	1.41µM	0.953µM	0.562µM	nt	?	nt
Cc1nc2nc(-c3ccccc3)[nH]n2c(=O)c1C	i	?	?	i	?	?
O=C(COC(=O)c1cc(Cl)ccc1O)NCCNC(=O)COC(=O)c1cc(Cl)ccc1O	i	i	i	nt	i	nt
COc1ccc(-c2cccc(NS(=O)(=O)c3ccccc3[N+](=O)[O-])c2)nn1	i	i	i	nt	i	nt
O=C(c1ccc(Cl)c([N+](=O)[O-])c1)N1CCN(Cc2ccc3c(c2)OCO3)CC1	i	i	i	i	i	i
O=C(CCc1ccccc1)Nc1ccc(NC(=O)c2ccco2)cc1	i	i	i	i	?	i
COc1ccccc1CNC(=O)c1oc2ccc3c(c2c1C)C(=O)CC(C)(C)O3	nt	5.4µM	nt	nt	nt	i
SMILES	NPC1 prom act	FLuc modulator	Rab9 promoter act	KinaseGlo FLuc	ELG1 genotoxic	SMN2 splice up
COCCNC(=O)Cn1cc(/C=N/NC(=O)c2ccc(Oc3ccc(O)cc3)cc2)c2ccccc21	i	10.7µM	i	i	i	i
Cc1ccc(NC(=O)Cc2noc3ccccc23)nc1	i	?	i	i	i	i
COc1cccc2cc(C(=O)NCCN3CCOCC3)c(=O)oc12	i	i	i	nt	i	nt
N#Cc1ccc(/C=N/NC(=O)c2ccccc2F)cc1	i	?	i	i	?	?
CCC(=O)N1CCc2cc(Br)cc(S(=O)(=O)CCC(=O)N3CCN(c4cccc(C(F)(F)F)c4)CC3)c21	nt	i	nt	nt	nt	i
CCOc1ccccc1NC(=O)COC(=O)C12CC3CC(CC(O)(C3)C1)C2	i	11µM	i	nt	i	nt
CCc1sc(C(=O)Nc2nc(-c3ccccn3)cs2)cc1C	nt	nt	nt	nt	i	nt
O=C(c1ccc(F)cc1F)N1CCC(c2nc(-c3ccc(S(=O)(=O)N4CCCC4)cc3)no2)CC1	nt	i	nt	nt	nt	i
O=C(NCc1ccccn1)Nc1cccc(Cl)c1	i	19µM	i	i	?	i
COc1ccc(-c2nc(C)c(CCNC(=O)c3ccco3)s2)cc1	nt	27µM	nt	nt	nt	nt
COCc1cc(=O)n2[nH]c(-c3ccccc3)cc2n1	i	19µM	i	i	?	i
NNC(=O)C1CC(O)CN1S(=O)(=O)c1ccc2ccccc2c1 (stereo not given)	i	i	i	nt	i	nt
